Common to all, as to experiment: DAPPL (digital affinity profiling via proximity ligation, sequencing); 10 mM Tris-HCl pH 7.5, 50 mM NaCl, 1 mM DTT, 4% glycerol, room temperature, 30 min; GST-TFs on glutathione beads, 16-mer random dsDNA library, 0.1% formaldehyde crosslink after washing; high values mean tight binding
For one assay, the target named is HSF1 (Homo sapiens, UniProt Q00613 1-529). To be noted: protein: recombinant; tags: N-terminal GST; chain copies: 3; dsDNA, one strand shown. Summed up:
(§1)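 Binding signal is given per hexamer as its read frequency for a factor divided by its frequency in the tag-only sample. GST-fused human transcription factors were expressed in yeast, captured on glutathione beads, barcoded with DNA and pooled with that sample, then incubated with 200 nmole of a 16-mer random double-stranded DNA library in Tris/NaCl/DTT/glycerol buffer for 30 min at room temperature. The pools were then washed, crosslinked, proximity-ligated, amplified by PCR and sequenced on an Illumina NextSeq500.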

Another assay has as its target CRX (Homo sapiens, UniProt O43186 1-299). Conditions: protein: recombinant; tags: N-terminal GST; dsDNA, one strand shown. Put shortly: as §1
For the next assay, the target named is T1, ETV3L (Homo sapiens, UniProt Q6ZN32 1-361).
T1 sequence: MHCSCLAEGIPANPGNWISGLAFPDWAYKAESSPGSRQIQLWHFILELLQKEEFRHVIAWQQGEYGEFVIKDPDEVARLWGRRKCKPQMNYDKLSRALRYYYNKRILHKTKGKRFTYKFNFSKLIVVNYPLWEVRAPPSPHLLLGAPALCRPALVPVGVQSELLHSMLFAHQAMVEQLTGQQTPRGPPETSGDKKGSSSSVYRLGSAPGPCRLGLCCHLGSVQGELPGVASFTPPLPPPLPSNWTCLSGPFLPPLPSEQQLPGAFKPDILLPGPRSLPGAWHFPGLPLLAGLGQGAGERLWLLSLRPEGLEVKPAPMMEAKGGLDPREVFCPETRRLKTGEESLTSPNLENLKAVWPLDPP
Conditions: protein: recombinant; tags: N-terminal GST; dsDNA, one strand shown. Summed up: as §1

The target in the next assay is T2, SPDEF (Homo sapiens, UniProt O95238 1-335).
T2 sequence: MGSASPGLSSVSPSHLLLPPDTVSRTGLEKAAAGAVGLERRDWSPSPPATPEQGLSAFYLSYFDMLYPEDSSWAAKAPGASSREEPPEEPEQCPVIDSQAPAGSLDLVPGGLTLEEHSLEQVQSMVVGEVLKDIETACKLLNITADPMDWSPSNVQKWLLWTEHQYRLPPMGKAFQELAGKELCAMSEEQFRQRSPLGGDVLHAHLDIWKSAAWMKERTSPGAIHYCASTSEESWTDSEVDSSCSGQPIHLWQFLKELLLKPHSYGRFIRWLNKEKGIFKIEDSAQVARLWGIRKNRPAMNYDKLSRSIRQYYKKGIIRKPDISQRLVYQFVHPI
To be noted: protein: recombinant; tags: N-terminal GST; dsDNA, one strand shown. Put shortly:
as §1

In a further assay the target is T3, ERG (Homo sapiens, UniProt P11308 1-479).
T3 sequence: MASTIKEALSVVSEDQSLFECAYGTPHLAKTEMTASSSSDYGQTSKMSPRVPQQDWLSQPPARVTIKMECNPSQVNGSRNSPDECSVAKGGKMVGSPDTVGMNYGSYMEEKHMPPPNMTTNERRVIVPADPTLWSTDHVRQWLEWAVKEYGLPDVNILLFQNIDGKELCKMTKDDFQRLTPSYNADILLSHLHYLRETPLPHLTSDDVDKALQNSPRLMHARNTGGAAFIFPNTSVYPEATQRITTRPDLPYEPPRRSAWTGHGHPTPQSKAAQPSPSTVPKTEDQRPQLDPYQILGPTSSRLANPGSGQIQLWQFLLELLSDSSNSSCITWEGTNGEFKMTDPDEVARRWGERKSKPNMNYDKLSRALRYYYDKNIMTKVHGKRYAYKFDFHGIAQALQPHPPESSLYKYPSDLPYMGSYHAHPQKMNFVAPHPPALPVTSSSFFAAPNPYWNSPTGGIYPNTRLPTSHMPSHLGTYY
Conditions: protein: recombinant; tags: N-terminal GST; dsDNA, one strand shown. Put shortly:
as §1

The target in a further assay is SPI1 (Homo sapiens, UniProt P17947 1-270). To be noted: protein: recombinant; tags: N-terminal GST; dsDNA, one strand shown. Put shortly: as §1
For a further assay, the target named is T4, ELK3 (Homo sapiens, UniProt P41970 1-407).
T4 sequence: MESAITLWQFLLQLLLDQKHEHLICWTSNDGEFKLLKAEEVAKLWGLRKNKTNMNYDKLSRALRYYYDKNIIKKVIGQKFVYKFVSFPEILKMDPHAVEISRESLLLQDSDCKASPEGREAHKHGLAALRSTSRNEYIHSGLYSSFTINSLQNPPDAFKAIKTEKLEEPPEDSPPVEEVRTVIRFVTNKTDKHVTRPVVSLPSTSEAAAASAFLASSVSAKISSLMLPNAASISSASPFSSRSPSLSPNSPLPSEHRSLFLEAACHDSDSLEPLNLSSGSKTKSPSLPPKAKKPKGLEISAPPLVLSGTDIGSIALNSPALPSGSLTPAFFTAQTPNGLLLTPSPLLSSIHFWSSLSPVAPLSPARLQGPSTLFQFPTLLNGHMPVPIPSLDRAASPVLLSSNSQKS
To be noted: protein: recombinant; tags: N-terminal GST; dsDNA, one strand shown. Put shortly: as §1

A further assay concerns the target T5, ETV7 (Homo sapiens, UniProt Q9Y603 1-341).
T5 sequence: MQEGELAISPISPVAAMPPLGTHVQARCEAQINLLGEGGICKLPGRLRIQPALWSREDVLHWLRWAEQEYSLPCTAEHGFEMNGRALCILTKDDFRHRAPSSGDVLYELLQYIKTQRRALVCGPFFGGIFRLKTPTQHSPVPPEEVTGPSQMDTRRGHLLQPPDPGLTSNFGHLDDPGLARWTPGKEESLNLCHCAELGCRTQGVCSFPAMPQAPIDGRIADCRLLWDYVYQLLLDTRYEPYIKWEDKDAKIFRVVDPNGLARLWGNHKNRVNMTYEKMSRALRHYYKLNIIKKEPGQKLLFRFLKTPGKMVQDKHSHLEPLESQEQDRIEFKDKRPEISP
Conditions: protein: recombinant; tags: N-terminal GST; dsDNA, one strand shown. Put shortly: as §1

The target in another assay is T6, SPIC (Homo sapiens, UniProt Q8N5J4 1-248).
T6 sequence: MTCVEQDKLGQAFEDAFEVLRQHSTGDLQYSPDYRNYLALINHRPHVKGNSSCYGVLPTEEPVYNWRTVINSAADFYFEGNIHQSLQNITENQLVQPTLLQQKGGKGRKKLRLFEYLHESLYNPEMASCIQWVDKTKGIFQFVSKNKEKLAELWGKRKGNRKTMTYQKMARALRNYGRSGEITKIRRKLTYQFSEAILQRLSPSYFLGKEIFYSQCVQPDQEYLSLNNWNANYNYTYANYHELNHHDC
To be noted: protein: recombinant; tags: N-terminal GST; dsDNA, one strand shown. Put shortly:
as §1

A further assay concerns the target T7, ERF (Homo sapiens, UniProt P50548 1-548).
T7 sequence: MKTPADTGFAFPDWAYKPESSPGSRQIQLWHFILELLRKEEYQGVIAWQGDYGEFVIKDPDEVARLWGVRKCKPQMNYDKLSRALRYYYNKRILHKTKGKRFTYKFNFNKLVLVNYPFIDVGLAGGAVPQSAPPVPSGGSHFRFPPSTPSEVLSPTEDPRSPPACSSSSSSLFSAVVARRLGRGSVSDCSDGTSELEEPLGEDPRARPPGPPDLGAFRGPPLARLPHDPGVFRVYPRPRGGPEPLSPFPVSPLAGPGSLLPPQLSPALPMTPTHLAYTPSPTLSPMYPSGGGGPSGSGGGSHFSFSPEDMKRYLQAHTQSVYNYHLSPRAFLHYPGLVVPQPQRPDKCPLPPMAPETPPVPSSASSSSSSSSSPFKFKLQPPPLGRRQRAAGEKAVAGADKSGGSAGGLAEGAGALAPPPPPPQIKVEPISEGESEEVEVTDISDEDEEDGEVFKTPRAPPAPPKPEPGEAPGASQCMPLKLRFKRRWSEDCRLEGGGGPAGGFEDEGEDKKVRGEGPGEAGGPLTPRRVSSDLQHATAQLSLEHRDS
To be noted: protein: recombinant; tags: N-terminal GST; dsDNA, one strand shown. Put shortly:
as §1

Another assay deals with ELF1 (Homo sapiens, UniProt P32519 1-619). To be noted: protein: recombinant; tags: N-terminal GST; dsDNA, one strand shown. Summed up: as §1
Sequence of ELF1 (P32519 whole entry): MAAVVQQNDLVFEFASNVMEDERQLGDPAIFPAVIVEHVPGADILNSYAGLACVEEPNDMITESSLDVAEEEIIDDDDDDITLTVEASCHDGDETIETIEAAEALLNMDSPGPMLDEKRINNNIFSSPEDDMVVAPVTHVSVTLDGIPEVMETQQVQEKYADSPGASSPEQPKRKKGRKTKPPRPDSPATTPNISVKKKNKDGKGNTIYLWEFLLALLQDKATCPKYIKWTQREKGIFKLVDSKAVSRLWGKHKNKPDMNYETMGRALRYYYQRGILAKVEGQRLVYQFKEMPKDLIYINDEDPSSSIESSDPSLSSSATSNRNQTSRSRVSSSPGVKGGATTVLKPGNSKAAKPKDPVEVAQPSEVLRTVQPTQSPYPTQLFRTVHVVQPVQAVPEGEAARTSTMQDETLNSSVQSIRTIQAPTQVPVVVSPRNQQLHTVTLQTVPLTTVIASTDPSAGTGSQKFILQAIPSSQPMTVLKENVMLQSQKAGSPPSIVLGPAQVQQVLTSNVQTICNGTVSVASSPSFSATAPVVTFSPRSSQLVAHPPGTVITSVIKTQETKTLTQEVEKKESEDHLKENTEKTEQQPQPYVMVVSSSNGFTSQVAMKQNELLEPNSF
The next assay deals with ETV1 (Homo sapiens, UniProt P50549 1-477). Conditions: protein: recombinant; tags: N-terminal GST; dsDNA, one strand shown. Put shortly: as §1
Sequence of ETV1 (P50549 whole entry): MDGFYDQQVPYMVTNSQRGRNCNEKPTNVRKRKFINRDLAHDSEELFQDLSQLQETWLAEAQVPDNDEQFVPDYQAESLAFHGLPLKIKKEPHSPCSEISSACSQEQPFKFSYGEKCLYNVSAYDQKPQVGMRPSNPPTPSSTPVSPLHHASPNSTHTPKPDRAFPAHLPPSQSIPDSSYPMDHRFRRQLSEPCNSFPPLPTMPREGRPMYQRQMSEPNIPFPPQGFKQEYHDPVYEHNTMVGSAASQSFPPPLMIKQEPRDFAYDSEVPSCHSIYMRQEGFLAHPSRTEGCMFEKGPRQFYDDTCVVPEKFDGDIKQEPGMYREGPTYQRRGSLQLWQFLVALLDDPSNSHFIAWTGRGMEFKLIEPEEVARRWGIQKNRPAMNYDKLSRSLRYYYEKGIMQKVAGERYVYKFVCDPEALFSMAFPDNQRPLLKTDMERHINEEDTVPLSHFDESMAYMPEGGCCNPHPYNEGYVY

Sequence of HSF1 (Q00613 whole entry, the tested form may be a part): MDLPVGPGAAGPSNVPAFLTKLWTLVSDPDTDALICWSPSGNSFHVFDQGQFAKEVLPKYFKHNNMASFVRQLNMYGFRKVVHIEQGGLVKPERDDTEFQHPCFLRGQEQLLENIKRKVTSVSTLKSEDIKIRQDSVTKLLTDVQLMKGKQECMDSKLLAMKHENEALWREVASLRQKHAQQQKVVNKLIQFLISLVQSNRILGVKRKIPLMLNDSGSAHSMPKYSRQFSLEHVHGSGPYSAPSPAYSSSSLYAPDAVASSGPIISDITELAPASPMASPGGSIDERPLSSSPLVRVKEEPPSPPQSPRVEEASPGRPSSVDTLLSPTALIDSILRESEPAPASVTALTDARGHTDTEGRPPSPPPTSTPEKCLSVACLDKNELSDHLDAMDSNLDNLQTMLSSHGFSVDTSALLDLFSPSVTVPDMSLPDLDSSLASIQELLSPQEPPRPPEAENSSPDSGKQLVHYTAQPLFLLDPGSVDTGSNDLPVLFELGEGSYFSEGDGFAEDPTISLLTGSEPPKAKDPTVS
Sequence of CRX (O43186 whole entry): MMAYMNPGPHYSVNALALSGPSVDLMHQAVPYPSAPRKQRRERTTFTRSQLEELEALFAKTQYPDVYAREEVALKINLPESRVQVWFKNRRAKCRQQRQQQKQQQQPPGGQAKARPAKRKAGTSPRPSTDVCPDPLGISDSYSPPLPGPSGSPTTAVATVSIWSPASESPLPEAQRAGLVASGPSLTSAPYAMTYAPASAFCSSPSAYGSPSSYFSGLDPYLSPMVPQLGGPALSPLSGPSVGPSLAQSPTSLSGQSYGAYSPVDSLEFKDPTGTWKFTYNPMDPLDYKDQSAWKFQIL

Take AGGATT: the binding signal was 1.78 fold enrichment (6-mer frequency, TF over GST control) in the assay with HSF1; 2.82 fold enrichment (6-mer frequency, TF over GST control) with CRX; 1.03 fold enrichment (6-mer frequency, TF over GST control) with ETV3L; 1.04 fold enrichment (6-mer frequency, TF over GST control) with SPDEF.

As to GGATTA, the binding signal with HSF1 is 3.05 fold enrichment (6-mer frequency, TF over GST control); with CRX, 5.42 fold enrichment (6-mer frequency, TF over GST control); with SPDEF it was 1.02 fold enrichment (6-mer frequency, TF over GST control).

Consider CAGATA, for which the binding signal is 1.12 fold enrichment (6-mer frequency, TF over GST control) with HSF1 and 1.17 fold enrichment (6-mer frequency, TF over GST control) in the assay with CRX.

Turning to GTGGAT, the binding signal with ERG is 1 fold enrichment (6-mer frequency, TF over GST control); with SPI1, 1.06 fold enrichment (6-mer frequency, TF over GST control); with ELK3 it was 1.04 fold enrichment (6-mer frequency, TF over GST control); with HSF1 it was 1.01 fold enrichment (6-mer frequency, TF over GST control); with CRX it was 1.25 fold enrichment (6-mer frequency, TF over GST control).

On to GATAAG, for which the binding signal with ELK3 is 1.02 fold enrichment (6-mer frequency, TF over GST control); in the assay with HSF1, 1.29 fold enrichment (6-mer frequency, TF over GST control); with CRX, 1.77 fold enrichment (6-mer frequency, TF over GST control).

As for GAAAGT, the binding signal with HSF1 is 1.26 fold enrichment (6-mer frequency, TF over GST control); in the assay with ETV7, 1 fold enrichment (6-mer frequency, TF over GST control).

Take CGAGAA: the binding signal is 3.31 fold enrichment (6-mer frequency, TF over GST control) in the assay with HSF1; 1.27 fold enrichment (6-mer frequency, TF over GST control) with CRX; 1.01 fold enrichment (6-mer frequency, TF over GST control) with ETV7.

On to ATTAGA, for which the binding signal is 1.45 fold enrichment (6-mer frequency, TF over GST control) with HSF1 and 1.95 fold enrichment (6-mer frequency, TF over GST control) with CRX.

As to AATCGT, the binding signal with HSF1 was 1.01 fold enrichment (6-mer frequency, TF over GST control); in the assay with CRX, 1.15 fold enrichment (6-mer frequency, TF over GST control).

Take CTGGCG: the binding signal with SPIC was 1.09 fold enrichment (6-mer frequency, TF over GST control).

In the case of TCGTAA, the binding signal is 1.12 fold enrichment (6-mer frequency, TF over GST control) with HSF1 and 1.15 fold enrichment (6-mer frequency, TF over GST control) with CRX.

Consider GCGAAC, for which the binding signal with HSF1 is 1.03 fold enrichment (6-mer frequency, TF over GST control); in the assay with ERF, 1.05 fold enrichment (6-mer frequency, TF over GST control); in the assay with ETV7, 1.04 fold enrichment (6-mer frequency, TF over GST control).

On to CAAAGA, for which the binding signal in the assay with ELF1 is 1.01 fold enrichment (6-mer frequency, TF over GST control); with ELK3 it was 1.03 fold enrichment (6-mer frequency, TF over GST control); with HSF1 it was 1.1 fold enrichment (6-mer frequency, TF over GST control); in the assay with CRX, 1.05 fold enrichment (6-mer frequency, TF over GST control); in the assay with ETV1, 1.02 fold enrichment (6-mer frequency, TF over GST control).

The values above are taken from publication PMC7862700, “An all-to-all approach to the identification of sequence-specific readers for epigenetic DNA modifications on cytosine”.
